According to the supplement of paper PMC13380429:

System: Vero E6 infected with SARS-CoV-2
Assay: inhibition of SARS-CoV-2 cytopathic effect; higher = more antiviral protection, active = above 15
Conditions: 48 h

Measured: inhibition of SARS-CoV-2 cytopathic effect

COc1ccc2[nH]c([S+]([O-])Cc3ncc(C)c(OC)c3C)nc2c1 (stereo not given) [omeprazole-magnesium]
inactive: 1 nM 3.38% | 8.33 nM 2.29% | 100 nM 3.04% | 833.33 nM 6.47% | 10000 nM 6.97%

C=C(C)[C@@H]1[C@H]2OC(=O)[C@@H]1[C@]1(O)C[C@H]3O[C@]34C(=O)O[C@H]2[C@]14C [picrotoxinin]
inactive: 1 nM -2.53% | 8.33 nM -1.67% | 100 nM -2.12% | 833.33 nM -3.39% | 10000 nM -2.53%

Cc1c(S(=O)(=O)O)oc2c1C(=O)C(=O)c1c-2ccc2c1CCCC2(C)C [sodium-tanshinone-II-A-sulfonate]
inactive: 1 nM -6.63% | 8.33 nM -8.06% | 100 nM -4.77% | 833.33 nM -7.14% | 10000 nM -10.1%

c1ccc2c(-c3cnn4cc(-c5ccc(N6CCNCC6)cc5)cnc34)ccnc2c1
inactive: 1 nM 1.9% | 8.33 nM 4.28% | 100 nM 1.29% | 833.33 nM -6.31% | 10000 nM -26.3%

C[C@H]1COC2=C1C(=O)C(=O)c1c2ccc2c1CCCC2(C)C [cryptotanshinone]
inactive: 1 nM 1.45% | 8.33 nM 0.55% | 100 nM 2.85% | 833.33 nM -1.89% | 10000 nM -2.92%

COc1ccc2nc3ccc(Cl)cc3c(SCCCN)c2c1
inactive: 1 nM 0.89% | 8.33 nM 1% | 100 nM 0.27% | 833.33 nM 0.79% | 10000 nM 2.63%

Cc1cc(O)c2c(c1)C(=O)c1cc(O)cc(O)c1C2=O [emodin]
inactive: 1 nM -1.74% | 8.33 nM 0.93% | 100 nM -1.79% | 833.33 nM 1.29% | 10000 nM 2.24%

CC(C)NC[C@@H](O)COc1ccc(CC(N)=O)cc1 (racemic) [atenolol-(+/-)]
inactive: 1 nM -2.25% | 8.33 nM 0.225% | 100 nM 0.74% | 833.33 nM 0.24% | 10000 nM -0.8%

CCOC(=O)c1ccc(N)cc1 [benzocaine]
inactive: 1 nM -3.23% | 8.33 nM -2.13% | 100 nM -1.89% | 833.33 nM -4.68% | 10000 nM -1.78%

c1cc(-c2cnn3cc(-c4ccc(OCCN5CCCCC5)cc4)cnc23)ccn1 [dorsomorphin]
inactive: 1 nM -2.38% | 8.33 nM -0.08% | 100 nM 2.59% | 833.33 nM -0.64% | 10000 nM -2.57%

CCNC(=O)CCC/C=C\C[C@@H]1[C@@H](/C=C/[C@@H](O)CCc2ccccc2)[C@H](O)C[C@@H]1O [bimatoprost]
inactive: 1 nM -2.31% | 8.33 nM -0.42% | 100 nM -0.15% | 833.33 nM -0.88% | 10000 nM 3.04%

c1cnc(SCc2cccnc2)nc1 [tasuldine]
inactive: 1 nM 1.94% | 8.33 nM 1.66% | 100 nM 0.38% | 833.33 nM 0.69% | 10000 nM 1.89%

Cc1onc(-c2ccccc2)c1-c1ccc(S(N)(=O)=O)cc1 [valdecoxib]
inactive: 1 nM 0.48% | 8.33 nM -0.66% | 100 nM -0.48% | 833.33 nM 3.3% | 10000 nM 0.55%

CCOc1cn(-c2ccc(F)cc2C)nc1C(=O)Nc1ccc(Oc2ccnc3cc(OC)c(OC)cc23)c(F)c1
inactive: 1 nM -0.58% | 8.33 nM -1.4% | 100 nM -1.89% | 833.33 nM 0.24% | 10000 nM -1.4%

Clc1cccc(Nc2nnc(-c3ccccc3)c3ccccc23)c1
inactive: 1 nM 1.65% | 8.33 nM 2.3% | 100 nM 2.13% | 833.33 nM 1.98% | 10000 nM 2.92%

Oc1ccc2[nH]cc(C3=CCNCC3)c2n1
inactive: 1 nM 6.34% | 8.33 nM 6.88% | 100 nM -4.05% | 833.33 nM -1.7% | 10000 nM -2.6%

Nc1nc2ccc(Cl)cc2c2nc(-c3ccco3)nn12
inactive: 1 nM 3.02% | 8.33 nM 1.43% | 100 nM -1.65% | 833.33 nM -3.37% | 10000 nM 1.46%

C[C@@H]1CN(Cc2ccc(F)cc2)CCN1C(=O)COc1ccc(Cl)cc1NC(N)=O
inactive: 1 nM -1.77% | 8.33 nM -0.1% | 100 nM -2% | 833.33 nM -1.98% | 10000 nM -1.75%

O=C(O)c1ccccc1Nc1cccc(OCc2ccc3ccccc3n2)c1
inactive: 1 nM -0.27% | 8.33 nM 2.38% | 100 nM 0.56% | 833.33 nM 0.3% | 10000 nM -0.51%

N[C@H]1C(O)O[C@H](CO)[C@@H](O)[C@@H]1O (mixture of isomers) [glucosamine]
inactive: 1 nM 3.44% | 8.33 nM 0.07% | 100 nM 2.73% | 833.33 nM 0.81% | 10000 nM 1.42%

N=C1CCCN1Cc1[nH]c(=O)[nH]c(=O)c1Cl [tipiracil]
inactive: 1 nM 2.52% | 8.33 nM 2.02% | 100 nM 0.58% | 833.33 nM -1.37% | 10000 nM 2.84%

O=C(c1ccc(F)cc1)N1CCC[C@H](c2nc(-c3ccc(F)cc3)no2)C1
inactive: 1 nM -1.67% | 8.33 nM -0.59% | 100 nM -0.85% | 833.33 nM 0.74% | 10000 nM 2.44%

CON(C)C(=O)N1N=C(c2cc(F)ccc2F)S[C@@]1(CCCN)c1ccccc1 [filanesib]
inactive: 1 nM -0.78% | 8.33 nM -1.05% | 100 nM -1.91% | 833.33 nM -0.01% | 10000 nM -2.39%

N=C(N)NN=C1C=CC(=NNC(N)=S)C=C1 [ambazone]
inactive: 1 nM 1.75% | 8.33 nM 1.52% | 100 nM 1.46% | 833.33 nM 1.18% | 10000 nM -0.05%

CCS(=O)(=O)N1CCC[C@@H]2CN3CCc4cc(OC)ccc4[C@@H]3C[C@@H]21
inactive: 1 nM -0.74% | 8.33 nM 1.49% | 100 nM 0.02% | 833.33 nM 5.17% | 10000 nM -0.18%

c1ccc(C2CC2)c(OCC2=NCCN2)c1 [cirazoline]
inactive: 1 nM -0.75% | 8.33 nM 0.31% | 100 nM -8.08% | 833.33 nM 0.87% | 10000 nM -3.99%

CC(=O)[C@@]1(O)CC[C@H]2[C@@H]3C=C(Cl)C4=CC(=O)[C@@H]5C[C@@H]5[C@]4(C)[C@H]3CC[C@@]21C
inactive: 1 nM -4.45% | 8.33 nM -5.77% | 100 nM -6.29% | 833.33 nM -6.05% | 10000 nM -4.41%

C=C[C@H]1CN2CC[C@H]1C[C@@H]2[C@@H](O)c1ccnc2ccc(OC)cc12 [quinidine]
inactive: 1 nM -8.54% | 8.33 nM -5.1% | 100 nM -8.19% | 833.33 nM -4.54% | 10000 nM -4.21%

Cc1cc(C2CCCCC2)n(O)c(=O)c1 [ciclopirox]
inactive: 1 nM 0.88% | 8.33 nM 1.21% | 100 nM 0.99% | 833.33 nM -0.09% | 10000 nM -2.68%

CC(C)(Sc1ccc(CCN(CCCCC2CCCCC2)C(=O)NC2CCCCC2)cc1)C(=O)O
inactive: 1 nM -11.4% | 8.33 nM -10% | 100 nM -5.76% | 833.33 nM -3.65% | 10000 nM -8.5%

COc1ccc(-c2cc3nccn3c(Nc3ncccc3C(N)=O)n2)cc1OC
inactive: 1 nM -3.34% | 8.33 nM -0.9% | 100 nM -4.75% | 833.33 nM -2.69% | 10000 nM -6.9%

Cc1c(N2C(=O)[C@@H]3[C@H](O)CCN3C2=O)ccc(C#N)c1Cl
inactive: 1 nM 2.38% | 8.33 nM 3.57% | 100 nM 0.87% | 833.33 nM 2.02% | 10000 nM 1.06%

CC(C)(C)c1ccc(-c2nc3ccccc3[nH]2)cc1
inactive: 1 nM -0.43% | 8.33 nM -0.22% | 100 nM 1.49% | 833.33 nM 3.96% | 10000 nM 4.75%
